Screening data deposited in PubChem BioAssay by National Center for Advancing Translational Sciences (NCATS).
BAZ2B inh: BAZ2B (human) inhibition. Q9UIF8. AlphaScreen BAZ2B-H3K14Ac peptide displacement. Potency, µM (series often up to 114 µM), inactives show at the top dose activity change, negative = inhibition, most hits filed as inhibitors. actives 4.4% (n = 360,000). AID 504333; also: % is scaled to controls: 0 for no effect and ±100 for the full control effect; nearly all actives have a fitted effect of over 60% in size
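BAZ2B (50 nM) with biotin-H3(5-23)K14Ac peptide (50 nM) in PBS pH 7.4, 0.01% Tween-20, preformed 30 min, then compound 30 min at room temperature; top concentration 110uM. AlphaScreen streptavidin donor/nickel chelate acceptor beads (10 ug/mL final), 20 min dark, signal read.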
JMJD2A Tudor inh: JMJD2A Tudor domain (human) inhibition; O75164; AlphaScreen JMJD2A-Tudor / H3K4me3 peptide binding; Potency, µM (top dose mostly 114 µM), for the others: top-dose activity change, negative = inhibition, hits mostly inhibitors; actives 4.4% (n = 390,000); also: % is scaled to controls: 0 for no effect and ±100 for the full control effect; nearly all actives have a fitted effect of over 50% in size
HP1b chromo inh: HP1-beta chromodomain-methylated histone interaction inhibition. Potency, µM (series often up to 114 µM), without a hit: at the top dose activity change, negative = inhibition, most hits filed as inhibitors. actives 0.56% (n = 390,000). P83916. AID 540317. AlphaScreen HP1-beta / biotin-H3K9me3 peptide binding; also: nearly all actives have a fitted effect of over 70% in size
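AlphaScreen: HP1-beta (50 nM) preformed 30 min with biotin-H3(1-18)K9me3 peptide (50 nM) in PBS pH 7.4, 0.01% Tween-20. Compound added for 30 min at RT, then streptavidin donor/nickel chelate acceptor beads (10 ug/mL) for 30 min.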
G9a block: blocks human histone lysine methyltransferase G9a; Q96KQ7; actives 8.8% (n = 350,000); G9a H3K9 monomethylation, AlphaScreen, 2 h; Potency, µM (series often up to 102 µM), without a hit: top-dose activity, negative = inhibition, hits mostly inhibitors; also: % is scaled to controls: 0 for no effect and ±100 for the full control effect; nearly all actives have a fitted effect of over 75% in size
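AlphaScreen detection with an anti-monomethyl H3K9 antibody quantified product after a 2 h room-temperature reaction containing 500 nM biotinylated H3K9 peptide, 20 µM SAM and 20 nM enzyme, which had been preincubated 15 min with compound.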
PLK1 PBD inh: blocks phosphopeptide binding to human PLK1 polo-box domain. P53350. Plk1 PBD binding of FITC phosphopeptide, fluorescence polarization. Potency, µM, for the others: max response, negative = inhibition, actives largely listed as inhibitors. actives 2.8% (n = 360,000); also: series mostly up to about 57 µM; % is scaled to controls: 0 for no effect and ±100 for the full control effect; nearly all actives have a fitted effect of over 65% in size
Sfp PPTase inh: blocks B. subtilis Sfp PPTase activity | Q9F4F7 | Biochemical Sfp PPTase activity, qHTS | Potency, µM, without a hit: largest response in the series, negative = inhibition, actives largely listed as inhibitors | actives 3.5% (n = 310,000);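 also: the enzyme is Sfp with the accession as filed and its product quenches rhodamine fluorescence; 0% = enzyme reaction without inhibitor and -100% = no enzyme wells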
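Fluorescence-quenching assay with 15 nM Sfp, 5 uM rhodamine-CoA and 12.5 uM BHQ-2-labelled ybbR peptide in pH 7.6 Hepes/MgCl2 buffer. Enzyme was pre-incubated with compound for 15 min at room temperature. Rate was taken from the 30-min fluorescence change (525/598 nm).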
* = called active by the depositor; ? = inconclusive; . = not tested or not shown; [ ] = dose if it differs, or a comment. Compounds with a hit are over-represented: about 12% of the library has one in this group of screens. Calls follow the shape of the dose curve; as a rule, active = well fitted curve in the direction sought with a large enough effect; inconclusive = small, poorly fitted or top-dose-only effect, or another doubt; inactive = no such curve, though single readings can be large; an effect the other way counts as inactive or inconclusive. Potency is read from the fitted curve at half-maximal effect.

SMILES	BAZ2B inh	JMJD2A Tudor inh	HP1b chromo inh	G9a block	PLK1 PBD inh	Sfp PPTase inh
COCCCNC(=O)CSc1nc(-c2cccc(F)c2)[nH]c1-c1ccccc1	-18.9%	-27.7%	22.2%	-16.9%[59 µM]	.	.
COc1cc(/C=C(/C#N)C(=O)Nc2ccccc2)c(Br)cc1OCc1ccc(C(=O)O)cc1	?	?	-25.9%	?	23.8µM*	-0.4%
CCCCC(=O)Nc1sc(C(=O)N(CC)CC)c(C)c1C(=O)OC	-17.7%	70.8µM*	?	2.24µM*	4.74µM*	12.6µM*
O=C1/C(=C/c2ccco2)SC(=S)N1CC1CCCO1 (centres undefined)	35.5µM*	25.1µM*	35.5µM*	?	-13.7%	17.8µM*
COc1ccc(-c2cn3nc(N4CCCC(C(=O)NCc5ccccc5Cl)C4)sc3n2)cc1 (centres undefined)	-12.3%	-20.5%	14.9%	?	.	.
CC(C)n1cnc2c(NCc3ccccc3)cc(N[C@H](C)CO)cc21	.	56.2µM*	?	.	-19.7%	.
Cc1c(NS(=O)(=O)c2cccc(C(=O)O)c2)c(=O)n(-c2ccccc2)n1C	-12.2%	8.6%	71.2%	-2.9%[59 µM]	6.3%	7.5%
CC1CCCCC12NC(=O)N(CC(=O)N1CCN(c3ncccn3)CC1)C2=O (centres undefined)	-0.6%	-5.1%	25.9%	?	-20.7%	.
O=C(CCn1nnc2ccccc21)N1CCC(O)(c2cccc(F)c2)CC1	-2.4%	50.1µM*	-11.2%	8.3%	26.7µM*	3.4%
COC(=O)c1ccc(C(/C=C/[C@@H](C)C(=O)NCc2cc(C)n(C)n2)NC(=O)OCc2ccccc2)cc1 (some centres undefined)	.	.	.	.	.	13.4%
Cc1ccc(O)c(CNc2ccccn2)c1	-8.0%	-12.3%	25.7%	-30.7%	-6.2%	5.8%
CCn1c(-c2cc(OC)c(OC)c(OC)c2)n[nH]c1=S	-8.2%	7.94µM*	42.2%	?	0.8%	2.0%
O=C(NCCNCCO)C1(C(F)(F)F)CC(CCc2ccccc2)CCCO1 (centres undefined)	.	-15.2%	0.8%	.	.	-25.4%
O=C(NCCc1ccccc1)c1c[nH]c2c(F)cccc2c1=O	1.8%	?	9.3%	19.9%	26.7µM*	11.2%
Cc1ccc(Nc2c([N+](=O)[O-])ccc3c2=NC2(CCCCC2)N=3)cc1	3.55µM*	?	?	4.47µM*	-12.3%	5.8%
Cc1ccc(Cn2c(C)c(CNC(C)c3ccccc3)c(C(=O)O)c2C)cc1 (centres undefined)	-7.2%	-18.1%	10.2%	-25.8%[59 µM]	.	.
O=C(NC1CCCCCC1)C1CCN(C(=O)N2CCOc3ccc(Cl)cc32)CC1	?	?	-9.4%	7.94µM*	.	.
CCn1c2c(c(=O)n3ncc(C(=O)Nc4cccc(Cl)c4C)c13)CN(Cc1ccc(OC)cc1)CC2	-9.3%	?	13.7%[57 µM]	14.1µM*	.	.
Cc1cccc(CN2C(=O)CCSc3ccc(Cl)cc32)c1	26.6%	-18.5%[11.4 µM]	28.5%	42.4%	26.7µM*	-4.4%
S=c1[nH]nc(Cc2n[nH]c(=S)n2-c2ccccc2)n1-c1ccccc1	-2.6%	8.91µM*	40.1%	10µM*	-8.6%	?
CC(NC(=O)COC(=O)c1ccco1)C12CC3CC(CC(C3)C1)C2 (centres undefined)	.	-6.8%	52.1%	.	.	.
CC(NC(=O)CN1CCN(c2cccc(Cl)c2)CC1)c1ccccc1 (centres undefined)	5.9%	-11.8%	6.0%	.	-11.3%	-0.6%
CC[n+]1ccccc1/C=C/c1ccc(N(C)C)cc1	?	?	-0.7%	28.2µM*	7.8%	-4.7%
Cc1ccccc1S(=O)Cc1ccc(C(=O)NC2CCCCCC2)o1 (centres undefined)	.	-25.7%	10.1%	-24.4%[59 µM]	.	.
COc1ccc(NC(=O)CSc2nnc(C)c3ccccc23)cc1	-28.6%	-22.0%	19.0%[57 µM]	50.1µM*	-7.8%	-0.1%
Nn1c(SCC(=O)NC2CCS(=O)(=O)C2)nnc1-c1ccco1 (centres undefined)	.	-2.1%	25.4%	.	-1.0%	.
